Screening results deposited in PubChem BioAssay by several laboratories.
Shn3 3UTR inh – reduces Shn3 3'UTR luciferase signal in osteoblasts. Clone20 osteoblast Shn3 3'UTR firefly luciferase, 24 h. inhibition, % at 12.5 µM. 0.52% of 360,000 active. AID 588674;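 active = mean inhibition of at least 75% with every replicate also reaching 75%; inconclusive = mean inhibition at least 75% but some replicate below; inactive = mean inhibition below 75%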
TRPM1 prom inh – reduces MITF-dependent TRPM1 promoter luciferase signal; SK-MEL-5 TRPM1 promoter luciferase, 24 h; inhibition, % at 12.5 µM; 0.83% of 330,000 active; AID 488899;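 active = mean inhibition across replicates of 60% or more, whatever share of single replicates reaches that level; inconclusive = some that reach 60%, reason not given; inactive = mean inhibition across replicates below 60%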
ABHD5 PLIN5 PPI – blocks binding of human ABHD5 to perilipin-5; Split G. princeps luciferase complementation, luminescence, 4 h; inhibition, % at 4 µM; 0.78% of 360,000 active;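 active = inhibition above the mean inhibition across every tested compound plus 3 SD, cut at about 22% in these data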
EWS-Fli block – inhibitors of EWS/Fli oncoprotein transcriptional activity | A673 NR0B1-luciferase reporter, viability-normalised | inhibition, % at 12.6 µM | 0.67% of 350,000 active;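 active = mean inhibition of at least 50% after viability correction, with every replicate also passing that limit; inconclusive = mean reaches 50% but only one of two replicates passes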;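 also: firefly luciferase signal divided by Alamar Blue viability fluorescence both relative to DMSO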
PAX8 inh HTS – inhibitors of PAX8 transcriptional activity in RMG-I cells; RMG-I TPO-luciferase reporter, SteadyGlo, 24 h; inhibition, % at 12.6 µM; 1.2% of 360,000 active;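 active = mean replicate inhibition at least 60% with every replicate also reaching 60%; inconclusive = only one of the two criteria is met; inactive = mean below 60% and not all replicates reaching 60%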;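 also: luciferase light reporting Pax8 driven TPO promoter activity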
Peg3 prom inh – reduces Peg3 promoter-driven luciferase expression in HeLa; 1.7% of 360,000 active; HeLa PEG-Prom luciferase reporter, luminescence, overnight; inhibition, % at 20 µM; AID 588405;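 active = inhibition of at least 50% at 20 µM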
A number is an active result; n = inactive; u = inconclusive; x = no result given; ! = not confirmed by another sample. Most compounds without a hit are left out; they make up all but 3% or so of the library.

SMILES	Shn3 3UTR inh	TRPM1 prom inh	ABHD5 PLIN5 PPI	EWS-Fli block	PAX8 inh HTS	Peg3 prom inh
COc1ccc(NC(=O)c2sc3ncnc(N4CCN(c5ccccn5)CC4)c3c2C)cc1Cl	88	n	n	n	n	n
CN(C)CC(=O)N1CCCCN2[C@H](C1)[C@@H](c1ccc(/C=C/c3ccccc3)cc1)[C@@H]2CO	x	x	x	n	n	x
COc1ccc2c3c([nH]c2c1)[C@H](CO)N(CC1CC1)CC31CN(C(=O)c2ccccc2)C1	x	x	x	n	x	x
OC[C@@H]1[C@@H](c2ccccc2)[C@@H](CNCC2CCC2)N1CC1CC1	x	x	x	n	n	x
C[C@@H]1CCCCO[C@@H](CN(C)Cc2ccc(Cl)c(Cl)c2)[C@H](C)CN([C@H](C)CO)C(=O)c2cc(NS(=O)(=O)c3ccc(Cl)cc3)ccc2O1	x	x	x	n	101.7	x
COc1ccc(C(=O)/C(C#N)=N/Nc2cccc([N+](=O)[O-])c2)cc1	n	n	n	62	n	n
Cc1ccn2c(c1)nc(=S)n2C(=O)c1ccccc1	n	n	n	71	n	n
Cc1noc(C)c1NC(=O)Nc1ccc2c(c1)CC(=O)N([C@@H](C)CO)C[C@@H](C)[C@H](CN(C)CC1CC1)O2	x	x	x	n	n	x
C=CCN1C(=O)[C@]2(O[C@H](CCO)[C@@H]([Si](C)(C)c3ccc(OC)cc3)[C@@H]2C)c2cc(NC(=O)[C@H](C)O)ccc21	x	x	x	n	n	x
CS(=O)(=O)c1ccc(N)c(SSc2cc(S(C)(=O)=O)ccc2N)c1	n	n	83	n	n	n
CO[C@H]1CN(C)C(=O)c2ccc(NC(=O)C3CC3)cc2OC[C@H](C)NC[C@H]1C	x	x	x	n	n	x
COc1ccc(C(N)c2csc(Nc3cc(Oc4ccccc4)ncn3)n2)cc1 (stereo not given)	n	x	n	n	n	n
Cc1nc(-c2ccc3c(c2)OCO3)cs1	n	n	n	x	n	n
C[C@@H]1CCCCO[C@@H](CN(C)CC2CCCCC2)[C@H](C)CN([C@H](C)CO)C(=O)c2cc(NC(=O)Nc3cccc4ccccc34)ccc2O1	x	x	x	90	n	x
CCN(CC)c1ccc2nc3ccccc3[n+](CC)c2c1	n	66.5	n	x	x	56.9
COC(=O)C(CC#Cc1ccc2c(c1)[C@]1(C(=O)N2)[C@H](c2ccccc2OCCO)N2[C@H](c3ccccc3)[C@H](c3ccccc3)OC(=O)[C@H]2[C@@H]1C(=O)N1CCc2cc(OC)c(OC)cc2C1)C(=O)OC	x	x	x	56	n	x
CCCSc1nc2c(c(=O)[nH]c(=O)n2C)n1Cc1ccc(C)cc1	n	n	n	x	x	55.0
CC(C)c1nc(SCC(=O)N2CCCc3ccccc32)c2c(=O)n(C)c(=O)n(C)c2n1	n	x	n	n	n	63
Cn1c(Sc2ccccc2Cl)c(C=O)c2ccccc21	n	n	n	x	x	n
CC12CCCC[C@@H]1CCC1C2CCC2(C)C1CC[C@@]2(O)CNCCO (stereo not given in full)	n	n	n	n	n	109.6
Cc1coc2c1C(=O)C(=O)c1c-2ccc2c1CCCC2(C)C	n	93	n	n	x	69
O=C(C[C@@H]1CC[C@H]2[C@@H](COC[C@@H](O)CN2CCc2ccccc2)O1)N1CCC(Cc2ccccc2)CC1	x	x	x	n	n	x
COc1ccc(-c2cc(=O)c3cc(OC)ccc3o2)cc1	n	n	n	52	x	n
O=C1N(CCS(=O)(=O)c2ccccc2)Cc2ccccc2C[C@@]12N=C(c1ccc(OCCCO)cc1)O[C@H]2c1ccccc1	x	x	x	n	94	x
CNC[C@H]1Oc2ccc(NC(=O)NC(C)C)cc2CC(=O)N([C@@H](C)CO)C[C@@H]1C	x	x	x	n	91	x
SMILES	Shn3 3UTR inh	TRPM1 prom inh	ABHD5 PLIN5 PPI	EWS-Fli block	PAX8 inh HTS	Peg3 prom inh
CN1c2ccccc2C(C)(C)C12C=Nc1c(cc(N3CCOCC3)c3ccccc13)O2 (stereo not given)	x	n	n	x	72.4	n
C[C@@H]1CN([C@H](C)CO)C(=O)c2cc(NC(=O)Nc3ccc4c(c3)OCO4)ccc2O[C@@H](C)CCCCO[C@H]1CN(C)S(=O)(=O)c1ccc(Cl)cc1	x	x	x	n	n	x
c1ccc(CNc2c(-c3cccc(SC4CCCCC4)c3)nc3ccccn23)cc1	90	n	n	n	n	86
Cc1c(Cl)cccc1Nc1n[nH]c(=S)s1	n	n	n	n	n	101
COc1ccc(NC(=O)N2C[C@@H]3[C@H](c4ccccc42)[C@@H](CO)N3C(=O)C2CCCC2)cc1	x	x	x	n	n	x
CCOc1ccccc1N1CCN(C(=O)c2cc3ccccc3cc2OC)CC1	n	n	n	59	n	n
COc1ccc(NC(=O)N(C)C[C@H]2Oc3ccc(NC(=O)CCCN(C)C)cc3C(=O)N([C@H](C)CO)C[C@H]2C)cc1	x	x	x	n	n	x
CCCCC(=NCCc1c(C)[nH]c2ccc(OC)cc12)C1=C(O)CC(c2ccccc2)CC1=O (stereo not given)	n	n	n	55.1	n	n
CC(=O)Nc1ccccc1C(=O)C(=O)Nc1ccc(C)c(F)c1	n	n	n	n	68.9	n
COc1ccc(CN2CCN(C(c3ccc(F)cc3)c3ccc(F)cc3)CC2)c(OC)c1OC	n	n	n	n	n	77
COc1ccnc(Oc2ccccc2)c1C(=O)N/C=N/OCc1ccc(F)cc1Cl	n	n	n	x	x	57
O=[N+]([O-])c1ccc(O)c(/C=N/Nc2ncnc3c2cnn3-c2ccccc2)c1	91.7	n	n	n	n	n
O=C(C[C@@H]1CC[C@@H](NC(=O)c2ccc(F)cc2)[C@@H](CO)O1)NCCc1ccccc1	x	x	x	n	n	x
CC1=CC(C)(C)Nc2ccc(OC(=O)C(Cc3ccccc3)N3C(=O)c4ccccc4C3=O)cc21 (stereo not given)	n	n	n	x	x	n
Cc1c(O)cccc1C(=O)N[C@@H](CSc1ccccc1)[C@H](O)CN1C[C@H]2CCCC[C@H]2C[C@H]1C(=O)NC(C)(C)C	n	n	n	n	n	77!
Cc1ccc2c(c1)c1c3n2CCN(C(=O)CCl)C3CCC1 (stereo not given)	n	n	n	n	n	56
COc1ccc(CC(=O)Nc2ccc(-c3noc(-c4ccc(Cl)cc4)n3)cc2)cc1	n	n	n	x	x	57
COP(=O)(OC)c1ccc(NCc2cc(O)ccc2O)cc1	n	n	n	n	n	n
CN(C)c1ccc(/C=C(\C#N)c2ccccc2)cc1	n	n	n	x	x	n
O=C(CCC(=O)c1ccccc1)NCCc1c[nH]c2ccccc12	n	n	n	n	122	n
COCC(=O)N1CC2(C1)[C@@H](c1ccc(-c3ccccc3)cc1)[C@@H](CO)N2C(=O)COC	x	x	x	n	x	x
CO[C@@H]1CN(C)C(=O)c2cc(NC(=O)NC(C)C)ccc2OC[C@@H](C)N(S(C)(=O)=O)C[C@H]1C	x	x	x	n	n	x
Cc1cccn2c(=O)c3cc(C(=O)NC4CCCC4)c(=N)n(Cc4ccc(F)cc4)c3nc12	n	n	n	n	n	58
Cc1noc(C)c1S(=O)(=O)Nc1cccc2c1O[C@@H](CN(C)Cc1ccccc1)[C@@H](C)CN([C@@H](C)CO)C2=O	x	x	x	n	n	x
CC[N+]1(C)CCC(O)(c2ccc(OC)cc2)C(C(=O)c2ccc(OC)cc2)C1 (stereo not given)	n	n	n	n	76	103
CC(C)CC1C(=O)N(Cc2cn(CCC3OCCCO3)nn2)CCS(=O)(=O)N1Cc1ccc(-c2ccc(Cl)cc2)cc1 (stereo not given)	n	x	n	n	n	n
CCOC(=O)c1cnc(Cc2ccccc2)[nH]c1=O	n	n	n	n	n	n
CCCCCCCCNS(=O)(=O)CCNCc1ccc(OC)cc1	n	n	n	n	n	61.1
